Some test systems named below: SR leukemia; OVCAR-8 ovarian; OVCAR-5 ovarian; OVCAR-4 ovarian; SK-OV-3 ovarian; IGROV1 ovarian; OVCAR-3 ovarian; HS 578T breast; NCI/ADR-RES ovarian; T-47D breast; BT-549 breast; SW-620 colon; MCF7 breast; HCT-116 colon; HCC-2998 colon; KM12 colon; RPMI-8226 leukemia; MDA-MB-435 melanoma.
Common to all, as to test: NCI-60 one-dose screen, 48 h (100 = growth as untreated, 0 = no growth, -100 = all killed)
Details in all cases: 10 µM unless noted

The results in this text go back to PubChem BioAssay (NCI).

About 83,000 compounds went through this panel and 20% of them were active in at least one assay; those are over-represented in the sample as a whole.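 Note: values are percent growth. 100 is the growth of untreated cells, values between 100 and 0 indicate rising inhibition; between -100 and 0 indicates cell death.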 A number with no mark means an inactive call. Active and inactive are the calls of the source. The calls were made as follows: active = growth percent below 10; inactive = the rest.

Turning to `CC(C)C(=O)Nc1ccc(-c2nc(-c3cccc(O)c3)c(-c3ccnc(Br)c3)[nH]2)cc1`, the growth in the assay with SR leukemia was -3.9% (active); in the assay with OVCAR-8 ovarian, 49.5%; in the assay with OVCAR-5 ovarian, 84.3%; in the assay with OVCAR-4 ovarian, 43.4%; with SK-OV-3 ovarian, 54.5%; in the assay on IGROV1 ovarian, 59.4%. The growth in the assay on OVCAR-3 ovarian is 56.1%; in the assay on HS 578T breast it was -12% (active); in the assay on NCI/ADR-RES ovarian it was 92.3%; in the assay with T-47D breast, 7.84% (active); in the assay on BT-549 breast it was 60.5%; in the assay on SW-620 colon, 43.2%. Also, the growth in the assay on MCF7 breast is 11.7%; in the assay on HCT-116 colon it was 53.4%; in the assay with HCC-2998 colon, 67.9%; in the assay on KM12 colon, 43.3%.
On to `CN(c1ccc(Cl)cc1)S(=O)(=O)c1ccc(-c2cnc(C3CC3)o2)cc1`, for which the growth was 8.67% (active) in the assay on SR leukemia; 30.7% with OVCAR-8 ovarian; 38.3% in the assay with OVCAR-5 ovarian; 54.7% with OVCAR-4 ovarian; 84.1% in the assay on SK-OV-3 ovarian; 28.8% in the assay with IGROV1 ovarian. Moreover, the growth in the assay on OVCAR-3 ovarian was 9.18% (active); in the assay with HS 578T breast, 49.3%; in the assay with NCI/ADR-RES ovarian, 13.6%; in the assay with T-47D breast it was 58.9%; in the assay with BT-549 breast, 35.1%; with SW-620 colon, 25.8%. Further, the growth in the assay on MCF7 breast was 15%; in the assay with HCT-116 colon, 10.6%; with HCC-2998 colon, 22.7%; with KM12 colon it was 8.94% (active).
Take `O=S(=O)(Nc1cc(Cl)cc(Cl)c1)c1ccc(-c2cnc(C3CC3)o2)cc1`: the growth with SR leukemia was 29.5%; with OVCAR-8 ovarian, 47%; in the assay with OVCAR-5 ovarian, 45.6%; in the assay with OVCAR-4 ovarian, 63.6%; in the assay on IGROV1 ovarian it was 40.7%; in the assay with OVCAR-3 ovarian it was 17.2%. The growth is 36.7% with HS 578T breast; 18.8% in the assay on NCI/ADR-RES ovarian; 41.7% in the assay with T-47D breast; 58.4% in the assay on BT-549 breast; 26.1% in the assay with SW-620 colon; 20.9% in the assay on MCF7 breast. The growth in the assay with HCT-116 colon was 31.3%; in the assay on HCC-2998 colon it was 56.7%; in the assay on KM12 colon it was 24.2%.
As for `O=C(CN1CCN(c2cc(=O)n(-c3ccccc3)c3ccccc23)CC1)Nc1ccc([N+](=O)[O-])cc1`, the growth is 88.6% with SR leukemia; 91.3% with OVCAR-8 ovarian; 98.7% with OVCAR-5 ovarian; 65.9% in the assay on OVCAR-4 ovarian; 84.3% with IGROV1 ovarian; 90.9% in the assay on OVCAR-3 ovarian. Further, the growth is 89.9% with HS 578T breast; 91.1% in the assay on NCI/ADR-RES ovarian; 64.9% in the assay with T-47D breast; 94.5% with BT-549 breast; 92.3% in the assay on SW-620 colon; 88.2% in the assay on MCF7 breast. The growth with HCT-116 colon is 92.6%; in the assay on HCC-2998 colon it was 105%; in the assay on KM12 colon, 92.9%.
Consider `COc1ccc([C@H]2[C@H](O)C(=O)N2c2cc(OC)c(OC)c(OC)c2)cc1O`, for which the growth in the assay with RPMI-8226 leukemia was 16.5%; in the assay with OVCAR-8 ovarian, -11.5% (active); in the assay with OVCAR-5 ovarian, 30.1%; with OVCAR-4 ovarian it was 70.3%; with SK-OV-3 ovarian, 21.4%; in the assay with IGROV1 ovarian, 26.7%. Also, the growth with HS 578T breast is 5.02% (active); with NCI/ADR-RES ovarian it was 18.6%; in the assay with T-47D breast, 75.8%; in the assay on BT-549 breast, -9.8% (active); in the assay with MDA-MB-435 melanoma, -13.1% (active); with SW-620 colon, 17%. Besides, the growth in the assay on MCF7 breast is 8.66% (active); in the assay with HCT-116 colon, -8.58% (active); with HCC-2998 colon it was 19.5%; with KM12 colon, 13.1%.
Regarding `O=C(/C=C1\C=CN(CCCCCCF)c2ccccc21)n1ccc2ccccc21`, the growth with RPMI-8226 leukemia is 74.7%; in the assay on OVCAR-8 ovarian, 101%; with OVCAR-5 ovarian, 99.3%; with OVCAR-4 ovarian, 81.9%; in the assay on SK-OV-3 ovarian, 98.8%; with IGROV1 ovarian it was 67.6%. Further, the growth in the assay with OVCAR-3 ovarian is 100%; with HS 578T breast, 96.7%; in the assay on NCI/ADR-RES ovarian it was 105%; in the assay on T-47D breast, 82%; with BT-549 breast, 103%; in the assay on MDA-MB-435 melanoma it was 108%. The growth in the assay with SW-620 colon is 104%; with MCF7 breast, 88.4%; in the assay with HCT-116 colon, 84.8%; in the assay with HCC-2998 colon, 107%; in the assay with KM12 colon, 100%.
In the case of `O=C1NC(=O)c2c1c1c3ccccc3ccc1c1[nH]c3ccccc3c21`, the growth in the assay with RPMI-8226 leukemia is 1.6% (active); with OVCAR-8 ovarian it was 6.43% (active); in the assay on OVCAR-5 ovarian, 49.6%; in the assay on OVCAR-4 ovarian, 25.8%; with SK-OV-3 ovarian, 2.2% (active); with IGROV1 ovarian, 9.53% (active). Also, the growth with HS 578T breast is 12.7%; in the assay on NCI/ADR-RES ovarian, 0.105% (active); with T-47D breast, 11.8%; with BT-549 breast, 7.84% (active); in the assay with MDA-MB-435 melanoma, 9.08% (active); in the assay on SW-620 colon, 28.2%. Besides, the growth was 3.61% (active) with MCF7 breast, 14.4% in the assay with HCT-116 colon and 46.1% in the assay on HCC-2998 colon.
For `Cn1nc(Nc2ccccc2)c(C(=O)NN)c1N`, the growth with RPMI-8226 leukemia was 106%; with OVCAR-8 ovarian, 97.5%; with OVCAR-5 ovarian it was 102%; with OVCAR-4 ovarian, 99.9%; in the assay with SK-OV-3 ovarian it was 103%; with IGROV1 ovarian it was 95.4%. Besides, the growth in the assay with HS 578T breast was 99.7%; in the assay with NCI/ADR-RES ovarian it was 93.9%; in the assay on T-47D breast, 95.4%; in the assay with BT-549 breast it was 129%; in the assay with MDA-MB-435 melanoma, 105%; in the assay on SW-620 colon it was 99.8%. In addition, the growth with MCF7 breast was 89.7%; in the assay on HCT-116 colon it was 113%; in the assay with HCC-2998 colon, 107%; in the assay with KM12 colon it was 99.4%.
For `Oc1ccc(CSc2nnc(-c3ccc(Oc4ccccc4)cc3)o2)c2cccnc12`, the growth is 23.5% in the assay with RPMI-8226 leukemia; 24.2% with OVCAR-8 ovarian; 48.3% with OVCAR-5 ovarian; -36.5% (active) in the assay with OVCAR-4 ovarian; 22% with SK-OV-3 ovarian; 26.1% with IGROV1 ovarian. In addition, the growth with OVCAR-3 ovarian is -28.7% (active); with HS 578T breast, 10.4%; in the assay on NCI/ADR-RES ovarian, 12.6%; in the assay with T-47D breast, 7.85% (active); in the assay on BT-549 breast it was 49.8%; with SW-620 colon, 2.32% (active). The growth is 16% in the assay on MCF7 breast, 1.74% (active) in the assay on HCT-116 colon, 29.4% with HCC-2998 colon and 9.88% (active) with KM12 colon.
